Results as given in PubChem BioAssay (NCATS).
Results filed as inconclusive are left out. Entries that show only a call come without a potency. Activity calls are given as the source filed them. Calls follow the shape of the dose curve; as a rule, active = well fitted inhibition curve with a large enough effect; inconclusive = small, poorly fitted or top-dose-only effect; inactive = no such curve, though single readings can be large or run the other way.

Biological target: Cytochrome P450 3A7 (Homo sapiens) (UniProt P24462)
Assay: Cytochrome P450 family 3 subfamily A member 7 (CYP3A7) small molecule antagonists: luciferase biochemical qHTS assay (AID 1963596); also: nearly all actives have a fitted effect of over 40% in size
How it was run: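 Biochemical CYP3A7 activity measured with P450-Glo system: luciferin formed from proluciferin substrate in NADPH-driven reaction (1 h, room temperature) after 10 min compound preincubation. Signal in relative luminescence units.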

Sequence of Cytochrome P450 3A7 (Homo sapiens) (P24462 whole entry, looked up): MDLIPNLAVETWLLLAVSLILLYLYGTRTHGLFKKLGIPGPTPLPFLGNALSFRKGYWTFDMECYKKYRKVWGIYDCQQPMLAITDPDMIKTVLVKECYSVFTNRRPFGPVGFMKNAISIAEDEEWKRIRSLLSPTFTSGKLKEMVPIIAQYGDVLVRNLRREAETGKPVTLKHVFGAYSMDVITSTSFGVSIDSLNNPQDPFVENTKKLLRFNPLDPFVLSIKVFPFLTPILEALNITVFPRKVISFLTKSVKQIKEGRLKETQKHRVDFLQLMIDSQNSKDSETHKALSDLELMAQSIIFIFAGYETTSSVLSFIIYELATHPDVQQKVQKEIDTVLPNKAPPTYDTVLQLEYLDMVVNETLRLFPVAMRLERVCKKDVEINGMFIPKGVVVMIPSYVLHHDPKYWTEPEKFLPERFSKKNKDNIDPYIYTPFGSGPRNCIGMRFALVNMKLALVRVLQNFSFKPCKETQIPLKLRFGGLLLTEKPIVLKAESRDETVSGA

For `Cc1cccc(C)c1NC(=O)C(C)N` (stereo not drawn), which Potency is on record?
The Potency was “inactive”.

`CCOC(=O)c1ccc(Nc2nc3nonc3nc2Nc2cccc(C)c2C)cc1` was tested. Which Potency did it give?
The Potency was “inactive”.

For `COc1ccc2cc(Br)ccc2c1`, which Potency is on record?
Its Potency is “inactive”.

For `NC[C@H]1CCC[C@@H](CNC(=O)[C@@H](Cc2c[nH]c3ccccc23)NC(=O)N2CCC3(C=Cc4ccccc43)CC2)C1`, which Potency is on record?
The Potency was “inactive”.

How did the Potency turn out when `CCOc1cc(C(=O)Nc2ccc(-c3nc4ncccc4o3)cc2C)cc(OCC)c1OCC` was run?
The Potency was “inactive”.

How did the Potency turn out when `CCOC(=O)c1ccc(NC(=O)c2cc(=O)c3ccc(C)c(C)c3o2)cc1` was run?
Its Potency is “inactive”.

`CCOc1cc(C(=O)Nc2ccc(Cl)c(-c3nc4ccccc4[nH]3)c2)cc(OCC)c1OCC` was tested. Which Potency did it give?
The Potency was “inactive”.

With `O=C(O)CN(CC(=O)O)Cc1cc2c(-c3ccccc3C(=O)O)c3cc(CN(CC(=O)O)CC(=O)O)c(=O)cc-3oc2cc1O` as the molecule, how does the Potency read?
The Potency was “inactive”.

With `CN(C)C(=O)NC1CCC(CCN2CCN(c3cccc(Cl)c3Cl)CC2)CC1` (stereo not drawn) as the molecule, how does the Potency read?
The Potency was “inactive”.

With `CC(C)Nc1nc(Nc2ccccc2)nc(-c2ccccc2)n1` as the molecule, how does the Potency read?
The Potency was “inactive”.

How did the Potency turn out when `Cn1nnc(-c2ccc(-c3ccc(N4C[C@H](CO)OC4=O)cc3F)cn2)n1` was run?
The Potency was “inactive”.

For `CC1(O)CCC(C(C)(C)O)CC1` (stereo not drawn), which Potency is on record?
Its Potency is “inactive”.

How did the Potency turn out when `CC(C)[C@H]1CC[C@H](C)C[C@H]1O` was run?
Its Potency is “inactive”.

How did the Potency turn out when `Nc1nc(=O)n([C@@H]2CS[C@H](CO)O2)cc1F` was run?
The Potency was “inactive”.

How did the Potency turn out when `NC(=O)C[C@H](N)C(=O)O` was run?
Its Potency is “inactive”.

With `O=C(Nc1ccccc1C(=O)Nc1ccc(CCO)cc1)c1ccc([N+](=O)[O-])cc1` as the molecule, how does the Potency read?
The Potency was “inactive”.

Which Potency does the source give for `COc1ccccc1C(=O)Nc1cccc(NC(=O)c2cccc(C)c2)c1` here?
Its Potency is “inactive”.

Which Potency does the source give for `COc1ccccc1N1CCN(CC[C@@](C)(C(=O)C2CCCCC2)c2ccccc2)CC1` here?
Its Potency is “inactive”.
